Results filed as inconclusive are left out. The source made the active and inactive calls.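 The calls were made as follows, unless noted: active = normalized viability below 100% at a tested concentration; inactive = the rest.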
Legend:
[1] = growth inhibition of DIPG glioma cells, dose response, cell-based, SU-DIPG-XVII, MIPE5.0, CellTiter-Glo, qHTS (AID 1347060; cut-off not given, nearly all actives have AC50 up to about 26 µM;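 also: cells exposed to compound for 48 hours before viability readout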); details: SU-DIPG-XVII viability, CellTiter-Glo ATP luminescence
[2] = growth inhibition of DIPG glioma cells, dose response, cell-based, JHH-DIPG-1, MIPE4.0, CellTiter-Glo, qHTS (AID 1347062; cut-off not given, nearly all actives have AC50 up to about 27 µM;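 also: cells exposed to compound for two days before readout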); details: JHH-DIPG-1 viability, CellTiter-Glo ATP luminescence
[3] = growth inhibition of DIPG glioma cells, dose response, cell-based, SU-DIPG-IV, MIPE4.0, CellTiter-Glo, qHTS (AID 1347063; cut-off not given, nearly all actives have AC50 up to about 30 µM;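 also: compound exposure lasted 48 hours before the viability readout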); details: SU-DIPG-IV viability, CellTiter-Glo ATP luminescence
[4] = viability loss in pontine glioma line – cell-based, SU-DIPG-XXV, MIPE5.0, CellTiter-Glo, qHTS, dose response (AID 1347065; cut-off not given, nearly all actives have AC50 up to about 26 µM;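 also: cells exposed to compound for 48 hours before ATP readout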); details: CellTiter-Glo ATP luminescence
[5] = JHH-DIPG-1 glioma cell viability, MIPE5.0 library, CellTiter-Glo luminescence, qHTS (AID 1347067; cut-off not given, nearly all actives have AC50 up to about 26 µM;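 also: cells exposed to compound for 48 hours before readout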); details: JHH-DIPG-1 glioma viability, CellTiter-Glo ATP luminescence
[6] = SU-DIPG-XXV glioma cell viability, MIPE5.0 library, qHTS (AID 1347068; cut-off not given, nearly all actives have IC50 up to about 30 µM;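 as to IC50: cells exposed to compound for 48 hours before viability readout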)
[7] = sensitizers of A549 cells to miR-34 induction, primary screen, imaging, A549 dox-inducible miR-34, nuclei and caspase counts (AID 1347080;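 active = compounds whose cell count with miR-34 switched on is under 0.7 times the count with it off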); details: A549 miR-34 inducible, Hoechst nuclei count, 48 h
[8] = modifiers of HSF1 nuclear foci, imaging, Selleck Cancer Library (AID 1347162; in the data active = plate-normalised HSF1 focus index below about 0.46); details: human cells, at 10 µM; SSMD: measured here: HSF1 foci SSMD mean; cell count: measured here: cell number; plate-normalised HSF1 focus index: stronger effect = lower value
[9] = survival rescue of mitochondrial mutant cells in low glucose, primary screen, MELAS cybrids, Rieske KO mouse fibroblasts, CellTiter-Glo (AID 1508586;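 active = mean z-score across replicates of 1.96 or higher in either the MELAS or the Rieske mutant cell line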;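 also: z relative to plate mean and SD of compound and empty wells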)
[10] = ovarian cancer cell viability with rucaparib, profiling panel, oncology-focused library, rucaparib conditional (AID 1508598); details: patient-derived ovarian cancer cells, CellTiter-Glo viability, 144 h, stronger effect = lower value
[11] = SU-DIPG-VI glioma cell viability, MIPE4.0 library, CellTiter-Glo luminescence, qHTS (AID 1347066; cut-off not given, nearly all actives have AC50 up to about 30 µM;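 also: cells exposed to compound for 48 hours before readout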); details: CellTiter-Glo ATP luminescence
[12] = stronger effect = lower value, cell number ratio, induced over uninduced
[13] = measured here: relative caspase fold change +Dox/-Dox
[14] = measured here: total cells with miR-34 induction, stronger effect = lower value
[15] = measured here: total cells without miR-34 induction
[16] = MELAS cybrid survival, CellTiter-Glo 48 h, stronger effect = higher value
[17] = Rieske KO mouse fibroblast survival, CellTiter-Glo 72 h
[18] = at 0.000305 µM, OCI-C5x cells, with rucaparib 10 µM, 100% = cells with rucaparib alone
[19] = at 0.000305 µM, OCI-C5x cells, without rucaparib
[20] = at 0.000305 µM, OCI-P5x cells, with rucaparib 20 µM, 100% = cells with rucaparib alone
[21] = at 0.000305 µM, OCI-P5x cells, without rucaparib
[22] = at 0.00122 µM, OCI-C5x cells, with rucaparib 10 µM, 100% = cells with rucaparib alone
[23] = at 0.00122 µM, OCI-C5x cells, without rucaparib
[24] = at 0.00122 µM, OCI-P5x cells, with rucaparib 20 µM, 100% = cells with rucaparib alone
[25] = at 0.00122 µM, OCI-P5x cells, without rucaparib
[26] = at 0.00488 µM, OCI-C5x cells, with rucaparib 10 µM, 100% = cells with rucaparib alone
[27] = at 0.00488 µM, OCI-C5x cells, without rucaparib
[28] = at 0.00488 µM, OCI-P5x cells, with rucaparib 20 µM, 100% = cells with rucaparib alone
[29] = at 0.00488 µM, OCI-P5x cells, without rucaparib
[30] = at 0.0195 µM, OCI-C5x cells, with rucaparib 10 µM, 100% = cells with rucaparib alone
[31] = at 0.0195 µM, OCI-C5x cells, without rucaparib
[32] = at 0.0195 µM, OCI-P5x cells, with rucaparib 20 µM, 100% = cells with rucaparib alone
[33] = at 0.0195 µM, OCI-P5x cells, without rucaparib
[34] = at 0.0781 µM, OCI-C5x cells, with rucaparib 10 µM, 100% = cells with rucaparib alone
[35] = at 0.0781 µM, OCI-C5x cells, without rucaparib
[36] = at 0.0781 µM, OCI-P5x cells, with rucaparib 20 µM, 100% = cells with rucaparib alone
[37] = at 0.0781 µM, OCI-P5x cells, without rucaparib
[38] = at 0.313 µM, OCI-C5x cells, with rucaparib 10 µM, 100% = cells with rucaparib alone
[39] = at 0.313 µM, OCI-C5x cells, without rucaparib
[40] = at 0.313 µM, OCI-P5x cells, with rucaparib 20 µM, 100% = cells with rucaparib alone
[41] = at 0.313 µM, OCI-P5x cells, without rucaparib
[42] = at 1.25 µM, OCI-C5x cells, with rucaparib 10 µM, 100% = cells with rucaparib alone
[43] = at 1.25 µM, OCI-C5x cells, without rucaparib
[44] = at 1.25 µM, OCI-P5x cells, with rucaparib 20 µM, 100% = cells with rucaparib alone
[45] = at 1.25 µM, OCI-P5x cells, without rucaparib
[46] = at 5 µM, OCI-C5x cells, with rucaparib 10 µM, 100% = cells with rucaparib alone
[47] = at 5 µM, OCI-C5x cells, without rucaparib
[48] = at 5 µM, OCI-P5x cells, with rucaparib 20 µM, 100% = cells with rucaparib alone
[49] = at 5 µM, OCI-P5x cells, without rucaparib

CC(C)CC(=O)Nc1n[nH]c2c1CN(C(=O)C1CCN(C)CC1)C2(C)C
1210: cell count [7, 15]
0.942: fold change [7, 13]
7270: cell count [8]
inactive: fold change [7, 12] 1.09 | plate-normalised HSF1 focus index [8] 0.661 | viability [10, 18] 123% | viability [10, 19] 128% | viability [10, 20] 101% | viability [10, 21] 115% | viability [10, 22] 108% | viability [10, 23] 125% | viability [10, 24] 101% | viability [10, 25] 118% | viability [10, 26] 120% | viability [10, 27] 128% | viability [10, 29] 112% | viability [10, 30] 120% | viability [10, 31] 130% | viability [10, 34] 112% | viability [10, 35] 134% | viability [10, 36] 107% | viability [10, 37] 122% | viability [10, 38] 109% | viability [10, 39] 118% | viability [10, 42] 109% | viability [10, 43] 113%
1320: cell count [7, 14]
active: AC50 [1] 6.61 µM | AC50 [2] 1.05 µM | AC50 [3] 2.35 µM | AC50 [4] 10.5 µM | AC50 [5] 4.17 µM | IC50 [6] 10.5 µM | z-score [9, 16] 2.08 | viability [10, 28] 95.7% | viability [10, 32] 75.5% | viability [10, 33] 92.9% | viability [10, 40] 99.5% | viability [10, 41] 96% | viability [10, 44] 75.7% | viability [10, 45] 69% | viability [10, 46] 45.8% | viability [10, 47] 69.4% | viability [10, 48] 25.6% | viability [10, 49] 6.68%
-0.842: z-score [9, 17]
-5.41: SSMD [8]

CC(=O)OCC(=O)[C@@]1(O)[C@H](C)C[C@H]2[C@@H]3C=C(C)C4=Cc5c(cnn5-c5ccccc5)C[C@]4(C)[C@H]3[C@@H](O)C[C@@]21C
active: AC50 [1] 20.9 µM | AC50 [2] 9.35 µM | AC50 [3] 5.26 µM | AC50 [4] 23.5 µM | AC50 [11] 26.4 µM
inactive: outcome [6]

CC(C)C[C@H](NC(=O)CNC(=O)c1cc(Cl)ccc1Cl)B(O)O
active: AC50 [1] 0.166 µM | AC50 [2] 0.166 µM | AC50 [3] 0.118 µM | AC50 [4] 0.0833 µM | AC50 [5] 0.263 µM | IC50 [6] 0.105 µM | viability [10, 32] 96.7% | viability [10, 34] 88.7% | viability [10, 37] 80.5% | viability [10, 38] 30.3% | viability [10, 39] 22.4% | viability [10, 40] 22% | viability [10, 41] 4.33% | viability [10, 42] 7.48% | viability [10, 43] 6.01% | viability [10, 44] 2.76% | viability [10, 45] 1.33% | viability [10, 46] 1.81% | viability [10, 47] 1.62% | viability [10, 48] 1.18% | viability [10, 49] 0.837%
6790: cell count [8]
-0.17: SSMD [8]
inactive: plate-normalised HSF1 focus index [8] 0.988 | viability [10, 18] 111% | viability [10, 19] 132% | viability [10, 20] 106% | viability [10, 21] 121% | viability [10, 22] 112% | viability [10, 23] 130% | viability [10, 24] 106% | viability [10, 25] 111% | viability [10, 26] 126% | viability [10, 27] 129% | viability [10, 28] 104% | viability [10, 29] 116% | viability [10, 30] 122% | viability [10, 31] 128% | viability [10, 33] 116% | viability [10, 35] 103% | viability [10, 36] 101%

C=CCn1c(=O)c2cnc(Nc3ccc(N4CCN(C)CC4)cc3)nc2n1-c1cccc(C(C)(C)O)n1
0.673: fold change [7, 13]
inactive: fold change [7, 12] 1.27 | plate-normalised HSF1 focus index [8] 1.07 | z-score [9, 16] 0.245 | viability [10, 18] 126% | viability [10, 19] 107% | viability [10, 22] 122% | viability [10, 23] 109% | viability [10, 24] 102% | viability [10, 26] 121% | viability [10, 27] 107% | viability [10, 28] 102% | viability [10, 30] 120% | viability [10, 31] 102% | viability [10, 34] 104%
active: AC50 [1] 4.17 µM | AC50 [2] 0.418 µM | AC50 [3] 11.8 µM | AC50 [4] 1.05 µM | viability [10, 20] 88.3% | viability [10, 21] 91.1% | viability [10, 25] 98.1% | viability [10, 29] 98.9% | viability [10, 32] 88.1% | viability [10, 33] 97.6% | viability [10, 35] 96.7% | viability [10, 36] 82.5% | viability [10, 37] 92.8% | viability [10, 38] 69.6% | viability [10, 39] 55.3% | viability [10, 40] 65.5% | viability [10, 41] 59.9% | viability [10, 42] 54.7% | viability [10, 43] 40.2% | viability [10, 44] 45.8% | viability [10, 45] 23.7% | viability [10, 46] 35.9% | viability [10, 47] 25.1% | viability [10, 48] 14.5% | viability [10, 49] 7.98%
1100: cell count [7, 15]
1.04: SSMD [8]
1400: cell count [7, 14]
1.66: z-score [9, 17]
6680: cell count [8]

Source: PubChem BioAssay
